Measurements from PubChem BioAssay AID1508637 (National Center for Advancing Translational Sciences (NCATS), 2021).
Records with an inconclusive call do not appear. Active and inactive are the calls of the source. The call rests on the fitted dose curve; in most records, active means well fitted inhibition curve with a large enough effect; inconclusive means small, poorly fitted or top-dose-only effect; inactive means flat fitted curve, though single readings scatter. Starred links: 1 amine or outer side, 2 acyl side, 3 side chain; linkers in the order of their positions; H or OH if unused. Positions of bridges follow the written chain, without caps; N, C: chain ends. Non-standard residues stand in square brackets, D forms with d. Residues, ends and D or L forms follow the SMILES beside them. Chains are numbered I, II in the order given. ξ: configuration not given here. *: point of attachment. Actinocin(9to1) = Cc1c2oc3c(C)ccc(C(=O)[*:1])c3nc-2c(C(=O)[*:2])c(N)c1=O; ξNMeV = CNC(C(=O)O)C(C)C; Cbz = O=C(OCc1ccccc1)*; Nva = CCC[CH](N)C(=O)O; ξV = CC(C)C(N)C(=O)O; Sar = CNCC(=O)O

Assay: qHTS for characterization and localization of zebrafish homologs of the human ABCB1 multidrug transporter: empty vector transfected cells
Conditions: empty vector transfected control cells, CellTiter-Glo luminescence viability, 72 h; series mostly up to 46.1 µM
How it was run: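 About 90 known P-gp substrates were titrated onto four cell lines: vector control, MDR-19 (human P-gp) and zebrafish Abcb4 or Abcb5 transfectants. After 72 h, ATP luminescence (CellTiter-Glo) gave curves; cytotoxic required AC50 < 10 uM, >50% response and inhibitory curve class.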

SMILES | Potency
C=CCn1c(=O)c2cnc(Nc3ccc(N4CCN(C)CC4)cc3)nc2n1-c1cccc(C(C)(C)O)n1 | 1180 nM (active)
CC[C@@]1([C@@H]2O[C@@H]([C@H]3O[C@@](O)(CO)[C@H](C)C[C@@H]3C)C[C@@H]2C)CC[C@H]([C@]2(C)CC[C@]3(C[C@H](O)[C@@H](C)[C@@H]([C@@H](C)[C@@H](OC)[C@H](C)C(=O)O)O3)O2)O1 | 148 nM (active)
COC[C@H](NC(=O)c1cnc(C)s1)C(=O)N[C@@H](COC)C(=O)N[C@@H](Cc1ccccc1)C(=O)[C@@]1(C)CO1 | 166 nM (active)
CC[C@@H]1C(=O)N(C)c2cnc(Nc3ccc(C(=O)NC4CCN(C)CC4)cc3OC)nc2N1C1CCCC1 | 46.9 nM (active)
CC(=O)C1(O)Cc2c(O)c3c(c(O)c2C(OC2CC(N)C(O)C(C)O2)C1)C(=O)c1c(O)cccc1C3=O (configuration not stated) | 41.8 nM (active)
NC(=O)Nc1cc(-c2cccc(F)c2)sc1C(=O)N[C@H]1CCCNC1 | 590 nM (active)
CC(C)C[C@H](NC(=O)[C@H](CCc1ccccc1)NC(=O)CN1CCOCC1)C(=O)N[C@@H](Cc1ccccc1)C(=O)N[C@@H](CC(C)C)C(=O)[C@@]1(C)CO1 | 46.9 nM (active)
CCC(C)C(=O)OC1CC(O)C23C4OCC5(C(O)CC2C1(C)C(O)O4)C3C(=O)C(O)C1(C)C(O)(c2ccoc2)CC2OC251 (configuration not stated) | 1100 nM (active)
CCn1nnc2c(N3CCOCC3)nc(-c3ccc(NC(=O)Nc4ccc(C(=O)N5CCN(C)CC5)cc4)cc3)nc21 | 332 nM (active)
C[C@@H](Oc1cc(-n2cnc3ccc(CN4CCN(C)CC4)cc32)sc1C(N)=O)c1ccccc1C(F)(F)F | 37.2 nM (active)
C[C@@H]1O[C@@H](O[C@H]2[C@@H](OC(=O)[C@]34CCC(C)(C)CC3C3=CCC5[C@@]6(C)C[C@H](O)[C@H](O[C@@H]7O[C@H](CO)[C@@H](O)[C@H](O)[C@H]7O[C@@H]7OC[C@@H](O)[C@H](O)[C@H]7O)[C@@](C)(C(=O)O)C6CC[C@@]5(C)[C@]3(C)CC4)OC[C@H](O)[C@@H]2O)[C@H](O)[C@H](O)[C@H]1O[C@@H]1OC[C@@H](O)[C@H](O)[C@H]1O (some centres not stated) | 1980 nM (active)
Cc1c2oc3c(C)ccc(C(=O)N[C@@H]4C(=O)NC(C(C)C)C(=O)N5CCC[C@H]5C(=O)N(C)CC(=O)N(C)C(C(C)C)C(=O)O[C@@H]4C)c3nc-2c(C(=O)N[C@@H]2C(=O)NC(C(C)C)C(=O)N3CCC[C@H]3C(=O)N(C)CC(=O)N(C)C(C(C)C)C(=O)O[C@@H]2C)c(N)c1=O (some centres not stated) (I: T[ξV]P[Sar][ξNMeV] / II: T[ξV]P[Sar][ξNMeV]; ester I:1-I:C, II:1-II:C; linker I:N-II:N via Actinocin(9to1)) | 7.4 nM (active)
CCCC(C=O)NC(=O)C(CC(C)C)NC(=O)C(CC(C)C)NC(=O)OCc1ccccc1 (stereo not drawn) (Cbz-Leu-Leu-[Nva]-aldehyde; configuration not given here) | 1480 nM (active)
CC(C)(C)c1cnc(CSc2cnc(NC(=O)C3CCNCC3)s2)o1 | 1080 nM (active)
COc1cc(C(=O)NC2CCN(C)CC2)ccc1Nc1ncc2c(n1)N(C1CCCC1)CC(F)(F)C(=O)N2C | 41.8 nM (active)
CN(C)CCN(C)C(=O)c1ccc(NC(=O)Nc2ccc(-c3nc(N4CCOCC4)c4ccn(CC(F)(F)F)c4n3)cc2)cc1 | 264 nM (active)
CCCCc1nc2cc(C=CC(=O)NO)ccc2n1CCN(CC)CC | 3320 nM (active)
